Only some compounds are listed: those with a hit (about 18% of all), similar ones and a draw of the others.
HepG2 tox = kills HepG2 cells in TGF-b inhibitor counter-screen. HepG2 CAGA-GFP viability, ATP luminescence, 18 h. 410,000 compounds, 0.76% hits. Potency, µM (top dose mostly 46.1 µM), for inactives: top-dose activity change, negative = cytotoxicity, hits mostly cytotoxic. AID 588856; further: potency means the concentration at half of the fitted maximal effect
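HepG2 CAGA-GFP cells (1000/well, DMEM with 1% FBS) received compound, then TGF-beta at 500 pg/mL final, and were incubated 18 hours at 37 degrees C. Viability was read by CellTiter-Glo luminescence. Media-only wells were set as complete cell-killing and DMSO as no toxicity.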
TDP1 inh = inhibitors of human tyrosyl-DNA phosphodiesterase TDP1. Potency, µM (doses to about 130 µM), inactives show top-dose activity change, negative = inhibition, usual class: inhibitors. recombinant TDP1, AlphaScreen DNA substrate cleavage. AID 485290. 350,000 compounds, 0.28% hits. Q9NUW8; further: potency means the concentration at half of the fitted maximal effect; on the % scale 0 is the no-effect control and ±100 the full control effect; nearly all actives have a fitted effect of over 40% in size
Target sequence (Q9NUW8 whole entry, looked up): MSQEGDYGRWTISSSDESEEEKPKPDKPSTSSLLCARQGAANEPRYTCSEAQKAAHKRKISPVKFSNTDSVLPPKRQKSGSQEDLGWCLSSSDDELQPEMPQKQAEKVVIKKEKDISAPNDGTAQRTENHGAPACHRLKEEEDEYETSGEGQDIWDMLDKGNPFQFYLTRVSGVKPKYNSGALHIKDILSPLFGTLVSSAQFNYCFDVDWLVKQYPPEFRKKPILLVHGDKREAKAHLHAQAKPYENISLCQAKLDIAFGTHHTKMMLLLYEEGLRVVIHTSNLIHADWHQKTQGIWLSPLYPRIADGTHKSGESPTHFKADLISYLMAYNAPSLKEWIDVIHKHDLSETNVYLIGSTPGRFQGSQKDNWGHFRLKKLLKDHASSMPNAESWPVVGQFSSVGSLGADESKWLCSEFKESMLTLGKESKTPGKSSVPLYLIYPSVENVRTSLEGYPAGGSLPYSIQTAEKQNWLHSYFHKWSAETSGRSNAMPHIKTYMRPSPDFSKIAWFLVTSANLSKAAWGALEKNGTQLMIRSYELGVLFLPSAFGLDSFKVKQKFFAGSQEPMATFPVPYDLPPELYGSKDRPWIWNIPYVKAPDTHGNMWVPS
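Steps: enzyme plus compound, 15 min RT; add biotin/phosphotyrosine-FITC oligonucleotide (15 nM final), react 5 min; add donor/acceptor beads (10 ug/ml final), 10 min; read AlphaScreen. Tdp1 at 1 nM final.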
IL1B secr inh = inhibitors of inflammasome signaling (IL-1 beta secretion) | 360,000 compounds, 4.7% hits | THP-1 LPS/ATP IL-1B secretion, AlphaLISA, 16 h; hits give low values | activity change, % at 57.5 µM; in the data active means activity change below about -50%; inconclusive means mostly about -30% to -49%; further: on the % scale 0 is the no-effect control and ±100 the full control effect
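Secreted IL-1B measured by AlphaLISA bead assay after 16 h compound exposure of THP-1 cells; compounds (final up to 57.5 uM) added 1 h before LPS (250 ng/mL) and ATP (1.25 mM) stimulation; lower signal means less secretion.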
TGFb SMAD3 inh = inhibitors of TGF-b signaling; Potency, µM (titrated, usually from 46.1 µM), for the others: top-dose activity, negative = inhibition, hits mostly inhibitors; 410,000 compounds, 1.2% hits; HepG2 CAGA-GFP TGF-b/SMAD3 reporter, GFP fluorescence, 18 h; TGF-beta stimulated, 500 pg/mL final; further: potency means the concentration at half of the fitted maximal effect; on the % scale 0 is the no-effect control and ±100 the full control effect; nearly all actives have a fitted effect of over 65% in size
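Inhibition was scored as loss of TGF-beta-induced (500 pg/mL final, 18 hours, 37 degrees C) GFP in HEPG2 cells carrying a CAGA-GFP reporter, in DMEM with 1% FBS. Well GFP was summed per cell; Activity was normalised to unstimulated and stimulated DMSO wells, then concentration-response fitting.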
DT40 TDP1 no CPT = qHTS for Inhibitors of human tyrosyl-DNA phosphodiesterase 1 (TDP1): qHTS in cells in absence of CPT; Potency, µM (doses to about 46.2 µM), without a hit: top-dose activity change, negative = growth inhibition, usual class: inhibitors; AID 686978, 2013; 420,000 compounds, 15% hits; DT40 Tdp1-/- hTDP1 cells, no CPT, ATP luminescence, 48 h; further: potency means the concentration at half of the fitted maximal effect; on the % scale 0 is the no-effect control and ±100 the full control effect; nearly all actives have a fitted effect of over 55% in size
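Cells were dispensed at 400 per well, compounds added by pin tool, plates incubated ≥48 hr at 37 °C, then CellTiter-Glo added for 30 min at room temperature before luminescence reading. Line: DT40 Tdp1-/- complemented with hTDP1; camptothecin omitted.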
TDP1 cell CPT = DT40-hTDP1 cell growth loss with CPT; chicken DT40 Tdp1-/-;hTDP1 cells + 20 nM CPT, ATP luminescence, 48 h; 420,000 compounds, 12% hits; AID 686979; Potency, µM (highest dose often 46.2 µM), without a hit: at the highest dose activity change, negative = growth inhibition, usual class: inhibitors; further: potency means the concentration at half of the fitted maximal effect; on the % scale 0 is the no-effect control and ±100 the full control effect; nearly all actives have a fitted effect of over 55% in size
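Cell growth measured by CellTiter-Glo luminescence after a minimum 48 h, 37 C compound exposure with 20 nM CPT in Tdp1-knockout DT40 cells stably expressing hTDP1, seeded 400/well; qHTS titration format.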
* hit, by the source's call; [ ] = remark or other dose. Unless noted, the call rests on the fitted dose curve; in most records, active means well fitted curve in the direction sought with a large enough effect; inconclusive means small, poorly fitted or top-dose-only effect, or another doubt; inactive means no such curve, though single readings can be large; an effect the other way counts as inactive or inconclusive.

`COc1ccc(CNCC(=O)Nc2cc(OC)cc(OC)c2)cc1` gave HepG2 tox 16%, IL1B secr inh 6, TGFb SMAD3 inh -5%, DT40 TDP1 no CPT inconclusive and TDP1 cell CPT -24%.
For CC1=C(C(=O)N2CCOCC2)CC(CC(=O)NCc2ccco2)C(=O)N1Cc1ccc(C(C)(C)C)cc1 (stereo not drawn) the results were HepG2 tox 3%, IL1B secr inh -16, TGFb SMAD3 inh -11%, DT40 TDP1 no CPT 21µM* and TDP1 cell CPT 29µM*.
For COC(=O)[C@@]12C[C@@H](CC(=O)N3CCSCC3)C(=O)N(Cc3ccc4c(c3)OCO4)C1=CCC(C)(C)C2 the results were IL1B secr inh -22, DT40 TDP1 no CPT 15µM* and TDP1 cell CPT inconclusive.
`Cc1cccc(-c2nc(CSCC(=O)N3CCN(c4ccccn4)CC3)c(C)o2)c1` gave HepG2 tox -23%, TDP1 inh 3%, IL1B secr inh -59*, TGFb SMAD3 inh -13%, DT40 TDP1 no CPT inconclusive and TDP1 cell CPT 21µM*.
Screening CCn1c(=O)c(C(=O)NCCCc2ccccc2)c(O)c2ccccc21 returned HepG2 tox -9%, TDP1 inh 56µM*, IL1B secr inh 14, TGFb SMAD3 inh inconclusive, DT40 TDP1 no CPT inconclusive and TDP1 cell CPT -23%.
CN(C)C(CNC(=O)c1ccc(-c2ccccc2)cc1)c1ccccc1 (stereo not drawn) was read as HepG2 tox -31%, TDP1 inh 5%, IL1B secr inh -54*, TGFb SMAD3 inh 2%, DT40 TDP1 no CPT 18µM* and TDP1 cell CPT inconclusive.
For Cc1cc(N/N=C/c2ccc(N(C)C)cc2)nc(NCc2ccccc2)n1 the results were HepG2 tox -51%, IL1B secr inh -61*, TGFb SMAD3 inh inconclusive, DT40 TDP1 no CPT 5.8µM* and TDP1 cell CPT 7.3µM*.
C#CCSc1nc(-c2ccccc2)cc(-c2ccccc2)c1C#N was read as HepG2 tox -19%, TGFb SMAD3 inh 7%, DT40 TDP1 no CPT inconclusive and TDP1 cell CPT inconclusive.
COC(=O)c1cc(NC(=O)c2cc3c(-c4ccccc4F)nn(C)c3s2)cc(C(=O)OC)c1 was read as HepG2 tox 0%, TDP1 inh 1%, TGFb SMAD3 inh 4%, DT40 TDP1 no CPT inconclusive and TDP1 cell CPT 3.3µM*.
`Cc1ccc(C(C)C)c(OCC(=O)Nc2ccc3c(c2)nc(CN2CCCC2)n3C)c1` gave HepG2 tox -22%, TDP1 inh 6%, IL1B secr inh -50*, TGFb SMAD3 inh -4%, DT40 TDP1 no CPT 15µM* and TDP1 cell CPT inconclusive.
Screening CCCCN(C)CCNC(=O)c1cc2c(-c3ccccc3F)nn(C)c2s1 returned HepG2 tox -20%, IL1B secr inh -97*, TGFb SMAD3 inh 11%, DT40 TDP1 no CPT inconclusive and TDP1 cell CPT -12%.
Screening COC(=O)c1ccccc1NC(=O)C1=C(C)C(=O)OC12CCCCCC2 returned HepG2 tox -14%, TDP1 inh 2%, TGFb SMAD3 inh inconclusive, DT40 TDP1 no CPT 16µM* and TDP1 cell CPT 18µM*.
Screening Cc1ccc(C)c(S(=O)(=O)N2CCCOC2CNC(=O)C(=O)NC2CC2)c1 (stereo not drawn) returned HepG2 tox 12%, TDP1 inh 1%, IL1B secr inh 4, TGFb SMAD3 inh 21%, DT40 TDP1 no CPT 11% and TDP1 cell CPT -5%.
For CCOc1ccccc1NC(=O)C(NS(=O)(=O)c1ccc2c(c1)CCC(=O)N2)c1ccccc1 (stereo not drawn) the results were HepG2 tox 144%, TDP1 inh 5%, TGFb SMAD3 inh 147%, DT40 TDP1 no CPT inconclusive and TDP1 cell CPT inconclusive.
Screening O=C1CN(C(=O)c2ccccc2)c2ccccc2N1 returned HepG2 tox 0%, TDP1 inh 3%, IL1B secr inh -7, TGFb SMAD3 inh -11%, DT40 TDP1 no CPT -2% and TDP1 cell CPT -1%.
For COc1cc(OC)cc(C2=Cc3ccc(OC)cc3C(CC(C)=O)N2c2ccc(C#CC3(N)CCCCC3)cc2)c1 (stereo not drawn) the results were IL1B secr inh -22, DT40 TDP1 no CPT 26µM* and TDP1 cell CPT 5.2µM*.
Screening Cc1cc(C)c(N=C2C(=O)Nc3ccccc32)c(C)c1 returned HepG2 tox -3%, IL1B secr inh 30, TGFb SMAD3 inh 0%, DT40 TDP1 no CPT -27% and TDP1 cell CPT -14%.
For COc1cc(NC(=O)c2cc3cccc(OC)c3o2)cc(C(=O)Nc2cccc(C(F)(F)F)c2)c1 the results were HepG2 tox -13%, TDP1 inh 5%, IL1B secr inh 40, TGFb SMAD3 inh inconclusive, DT40 TDP1 no CPT 5.2µM* and TDP1 cell CPT 6.5µM*.
Screening COc1ccc(-c2oc3c(OC)c(OC)c(OC)c(O)c3c(=O)c2OC)cc1OC returned HepG2 tox -51%, TDP1 inh 1%, IL1B secr inh 34, TGFb SMAD3 inh -10%, DT40 TDP1 no CPT 21µM* and TDP1 cell CPT inconclusive.
Screening COc1ccc2cc(C(c3nnnn3CCc3ccccc3)N3CCCC(C)C3)c(=O)[nH]c2c1 (stereo not drawn) returned HepG2 tox 10%, TDP1 inh -1%, IL1B secr inh -85*, TGFb SMAD3 inh -5%, DT40 TDP1 no CPT inconclusive and TDP1 cell CPT inconclusive.
For CC(=O)Nc1cccc(NC(=O)C(=O)NCCc2sc(-c3ccccc3)nc2C)c1 the results were HepG2 tox -44%, TDP1 inh -2%, TGFb SMAD3 inh -27%, DT40 TDP1 no CPT 1.2µM* and TDP1 cell CPT 1.5µM*.
Screening COc1ccc(CN(C(=O)c2ccc(C)cc2)c2cccc(N)c2)cc1 returned HepG2 tox -23%, TDP1 inh 0%, IL1B secr inh 9, TGFb SMAD3 inh -10%, DT40 TDP1 no CPT inconclusive and TDP1 cell CPT -19%.
CCCCn1cc(S(=O)(=O)c2ccc(Cl)cc2)c(=O)c2cc(F)c(N3CCCCC3)cc21 was read as HepG2 tox -7%, TDP1 inh 1%, TGFb SMAD3 inh -21%, DT40 TDP1 no CPT 12µM* and TDP1 cell CPT 12µM*.
For CN(C)Cc1ccccc1-c1ccc2ncnc(NCc3cccs3)c2c1 the results were TDP1 inh 16%[56.1 µM], DT40 TDP1 no CPT inconclusive and TDP1 cell CPT inconclusive.
